Compounds with a hit are over-represented: about 7.9% of the library has one in this group of screens.
HCMV antiviral = blocks human cytomegalovirus replication | HFF cells, HCMV-luciferase reporter, 72 h; active compounds read low | activity change, negative = inhibition, % at 57.5 µM | hit rate 4.5% among 410,000 | AID 1259415; in the data active means activity change below about -60%; inconclusive means no clear call, values can overlap the other calls; inactive means above about -39%
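HFF cells seeded 16 h at 37C, treated with compounds, infected with luciferase-reporter HCMV at MOI 1 PFU/cell; luciferase read at 72 h post infection, normalized to buffer-only and Salinomycin controls.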
MARV entry inh = blocks Marburg virus binding to or entry into cells; AID 540276; Marburg virus pseudotyped entry inhibition, cell reporter; Potency, µM (doses to about 37.8 µM), for inactives: at the top dose activity change, negative = inhibition, usual class: inhibitors; hit rate 1.8% among 300,000; calls by dose curve; tested in HEK293 cells; further: potency means the concentration at half of the fitted maximal effect
FMDV antiviral = foot and mouth disease virus antiviral activity; FMDV antiviral cell-based qHTS; Potency, µM (highest dose often 57.9 µM), for inactives: at the highest dose activity change, negative = inhibition, most hits filed as inhibitors; hit rate 1.2% among 410,000; AID 1159524; calls by dose curve; tested in HEK293T cells; further: read-out not given here; potency means the concentration at half of the fitted maximal effect; nearly all actives have a fitted effect of over 45% in size
HCV inh = blocks hepatitis C virus; Huh7.5.1 HCVcc-Cre infection, luciferase reporter, 44 h; Potency, µM (series often up to 41.8 µM), without a hit: at the highest dose activity change, negative = inhibition, usual class: inhibitors; hit rate 3.4% among 340,000; AID 651820; active means well fitted inhibition curve with a large enough effect; inconclusive means small, poorly fitted or top-dose-only effect, or another doubt; inactive means no such curve, though single readings can be large or run the other way; further: potency means the concentration at half of the fitted maximal effect
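After 44 h co-culture of compound, cells and HCVcc-Cre (~0.5 moi), substrate is added for 15 min at room temperature and luciferase measured over 15 sec. Cells were seeded at 1,000/well and pre-cultured 4 h.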
LASV entry inh = Lassa virus entry inhibition. Lassa virus pseudotype entry inhibition, cell reporter. Potency, µM (doses to about 37.9 µM), without a hit: at the top dose activity change, negative = inhibition, usual class: inhibitors. hit rate 1.2% among 300,000; calls by dose curve; tested in HEK293 cells; further: potency means the concentration at half of the fitted maximal effect; nearly all actives have a fitted effect of over 50% in size
* hit, by the source's call; [ ] = another dose, or the depositor's remark. On the % scale 0 is the no-effect control and ±100 the full control effect.

`Cc1ccc(NC(=O)CCN2C(=O)c3ccccc3Sc3ncccc32)c(Cl)c1` gave HCMV antiviral -20, FMDV antiviral -4% and LASV entry inh 10%[46.1 µM].
COC(=O)c1ccccc1NC(=O)c1ccc(NS(C)(=O)=O)cc1 was read as HCMV antiviral 72, MARV entry inh 0%, FMDV antiviral -22%, HCV inh 11µM* and LASV entry inh 4%.
`Cn1cnc(S(=O)(=O)N2CCC(C(=O)NCc3ccc(F)cc3)CC2)c1` gave HCMV antiviral 34, FMDV antiviral 21% and LASV entry inh 10%[46.1 µM].
Screening CCOC(=O)NNC1CC(=O)N(c2ccccc2)C1=O (stereo not drawn) returned HCMV antiviral -3, MARV entry inh 15%, FMDV antiviral -16%, HCV inh 9% and LASV entry inh 7%.
Screening CN(C(=O)CSc1nc2ccc(NC(=O)c3cccs3)cc2s1)c1ccccc1 returned HCMV antiviral -76*, MARV entry inh -25%[46.1 µM], FMDV antiviral inconclusive and LASV entry inh inconclusive.
CCOc1ccc(N(CC(=O)Nc2c(C)n(C)n(-c3ccccc3)c2=O)S(=O)(=O)c2ccc(F)cc2)cc1 was read as HCMV antiviral -66*, MARV entry inh inconclusive, FMDV antiviral 1% and LASV entry inh inconclusive.
`COc1ccc(Cn2c(=O)[nH]c3cc(C(=O)NC4CCN(Cc5ccccc5)CC4)ccc32)cc1` gave HCMV antiviral -23, MARV entry inh 9.2µM*, FMDV antiviral inconclusive, HCV inh 10µM* and LASV entry inh -25%.
Cc1ccc(NC(=O)Cn2c(=O)cnc3ccccc32)cc1S(=O)(=O)N1CCCCC1 was read as HCMV antiviral inconclusive, FMDV antiviral inconclusive and HCV inh 11µM*.
Screening O=[N+]([O-])c1ccc(-[n+]2c(-c3ccccc3)cc(-c3ccccc3)cc2-c2ccccc2)cc1 returned HCMV antiviral inconclusive, FMDV antiviral -12% and HCV inh -12%.
Screening Fc1ccc(-n2cc(-c3ccccc3)c3c(=S)nc[nH]c32)cc1 returned HCMV antiviral inconclusive, MARV entry inh inconclusive, FMDV antiviral -27%, HCV inh inconclusive and LASV entry inh 5µM*.
For Cc1ccc2c(c1)N(CC(=O)NCCCN1CCN(C)CC1)C(=O)CO2 the results were HCMV antiviral -69*, MARV entry inh -9%[46.1 µM], FMDV antiviral -3%, HCV inh 15% and LASV entry inh inconclusive.
`CCOc1ccc(-n2c(C)nc3c(cnn3-c3ccc(Cl)cc3)c2=O)cc1` gave HCMV antiviral -26, MARV entry inh 1%, FMDV antiviral -15%, HCV inh 11% and LASV entry inh -1%.
Screening CCc1ccc(OCC(=O)N(Cc2ccc(C)cc2)Cc2ccco2)cc1 returned HCMV antiviral 24, MARV entry inh -2%[46.1 µM], FMDV antiviral -23% and LASV entry inh -2%[46.1 µM].
C[C@]12CCC3C(CC[C@@H]4CC(=O)CC[C@]34C)C1CC[C@@H]2O (stereo partly drawn) was read as HCMV antiviral -21, MARV entry inh inconclusive, FMDV antiviral -22%, HCV inh 16% and LASV entry inh 0%[46.1 µM].
Screening CN(C)C(=O)Oc1c(Cl)cc(Cl)c2ccccc12 returned HCMV antiviral -71*, MARV entry inh 7%, FMDV antiviral -22%, HCV inh -8% and LASV entry inh 7%.
For CCOC(=O)c1c(C)n2c3c(cc(C)cc13)CCC2 the results were HCMV antiviral inconclusive, MARV entry inh inconclusive, FMDV antiviral 4%, HCV inh 10µM* and LASV entry inh -2%.
COc1ccc(NS(=O)(=O)c2cccc(C(=O)NC3CCN(Cc4ccccc4)CC3)c2)cc1 was read as HCMV antiviral -65*, MARV entry inh inconclusive, FMDV antiviral -25%, HCV inh inconclusive and LASV entry inh inconclusive.
`O=c1c2cnn(-c3ccccc3)c2nc(-c2cccs2)n1-c1ccc(Cl)cc1` gave HCMV antiviral -23, MARV entry inh -10%, FMDV antiviral inconclusive, HCV inh inconclusive and LASV entry inh inconclusive.
For CCOC(=O)c1c(C)oc2ncnc(N3CCN(c4ccccc4F)CC3)c12 the results were HCMV antiviral -15, FMDV antiviral 32µM* and LASV entry inh inconclusive.
`Cc1ccc(NC(=O)CSc2ncnc3ccccc23)cc1S(=O)(=O)N1CCCCC1` gave HCMV antiviral -17, MARV entry inh inconclusive, FMDV antiviral 16µM*, HCV inh inconclusive and LASV entry inh inconclusive.
For O=C(CNc1ccccc1)N/N=C/c1ccc([N+](=O)[O-])o1 the results were HCMV antiviral -82*, MARV entry inh 18µM*, FMDV antiviral -4%, HCV inh inconclusive and LASV entry inh inconclusive.
COc1ccc(-c2c[n+]3c(n2-c2ccccc2)SCC3)cc1 was read as HCMV antiviral -80*, MARV entry inh inconclusive, FMDV antiviral -14%, HCV inh inconclusive and LASV entry inh inconclusive.
O=C(CCn1c(=O)[nH]c2ccccc2c1=O)N1CCN(c2cccc(C(F)(F)F)c2)CC1 was read as HCMV antiviral 34, MARV entry inh inconclusive, FMDV antiviral inconclusive, HCV inh 9% and LASV entry inh -4%.
Screening O=C1N=c2ccccc2=C1c1[nH]c(=S)[nH]c1O returned HCMV antiviral 50, MARV entry inh 12%, FMDV antiviral -9%, HCV inh 16% and LASV entry inh -1%.
Screening O=C(COc1ccccc1)Nc1ccc(C(=O)OCc2cc(=O)n3nc(C4CC4)sc3n2)cc1 returned HCMV antiviral 15, FMDV antiviral -10% and LASV entry inh inconclusive.
`CN(C)S(=O)(=O)N1CCN(C(=O)N2CCCCC2)CC1` gave HCMV antiviral 39, MARV entry inh -2%, HCV inh -2% and LASV entry inh 12%.
Cc1cc(C)n(-c2nc3ccccc3s2)n1 was read as HCMV antiviral 10, MARV entry inh inconclusive, FMDV antiviral 0%, HCV inh -4% and LASV entry inh 16%.
Screening O=C(Cc1ccc2c(c1)OCCO2)N/N=C/c1ccco1 returned HCMV antiviral -32, FMDV antiviral 23% and HCV inh 8%.
Screening CCOC(=O)c1c(C)oc2ncnc(N3CCN(c4ccccc4)CC3)c12 returned HCMV antiviral -24, FMDV antiviral 28µM* and LASV entry inh -25%[46.1 µM].
For Cc1ccccc1NC(=O)CSc1nc2ccc(NC(=O)c3ccco3)cc2s1 the results were HCMV antiviral -25, MARV entry inh -1%[46.1 µM], FMDV antiviral inconclusive and LASV entry inh -4%[46.1 µM].
Screening ClCCN(CCCl)c1ccc(C=NNc2ncccn2)cc1 returned HCMV antiviral -34, MARV entry inh inconclusive, FMDV antiviral 16%, HCV inh inconclusive and LASV entry inh inconclusive.
Screening O=C(Nc1ccc(CN2CCOCC2)cc1)c1ccc(Cl)cc1Cl returned HCMV antiviral -38, FMDV antiviral -11% and HCV inh 10µM*.
Cc1cccc(-n2ncc3c(N4CCOCC4)ncnc32)c1 was read as HCMV antiviral 30, MARV entry inh 3.7µM*, FMDV antiviral -77%, HCV inh -17% and LASV entry inh 1.6µM*.
Screening C[C@@H](C(=O)Nc1ccc2ccccc2c1)[C@H]1C[C@]1(C)[C@H](NS(=O)(=O)c1ccc(-c2ccccc2)cc1)c1ccccc1 returned HCMV antiviral -15, MARV entry inh 12µM*, FMDV antiviral 3%, HCV inh 22%[8.37 µM] and LASV entry inh -21%.

Screening results: PubChem BioAssay, National Center for Advancing Translational Sciences (NCATS)
